Only some compounds are listed: those with a hit (about 21% of all), similar ones and a draw of the others.
Pf growth 48h – inhibits P. falciparum growth in the first generation, 48 h. Potency, µM (doses to about 28.7 µM), actives largely listed as inhibitors. 5.9% of 310,000 active. P. falciparum luciferase growth in erythrocytes, 48 h; active means well fitted inhibition curve with a large enough effect; inconclusive means small, poorly fitted or top-dose-only effect, or another doubt; inactive means no such curve, though single readings can be large or run the other way
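Luciferase-expressing parasites in RBCs, 2% Hct / 0.1% parasitemia final; RPMI 1640 + 0.5% Albumax; 37 C, 5% CO2, one generation; luminescence read-out, lower signal = inhibition.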
Pf growth 96h – P. falciparum growth inhibition at 96 hour, primary screen for plastid delayed-death inhibitors. P. falciparum luciferase reporter growth, 96 h. Potency, µM (titrated, usually from 28.7 µM), most hits filed as inhibitors. 6.9% of 320,000 active. AID 504834; active means well fitted inhibition curve with a large enough effect; inconclusive means small, poorly fitted or top-dose-only effect, or another doubt; inactive means no such curve, though single readings can be large or run the other way
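Parasite growth measured via integrated firefly luciferase reporter in P. falciparum. Infected erythrocytes at 2% hematocrit, 0.05% parasitemia final were treated 96 hours at 37 C under 5% CO2, and luminescence was read.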
CHX counter – affects cycloheximide protein synthesis inhibition readout, counter-screen. cell reporter, cycloheximide protein synthesis inhibition counterscreen. max response, %. 12% of 300,000 active. AID 2314; in the data active means max response mostly above about 13%, no sharp cut-off; inactive means mostly below about 14%; further: read at 38.3 µM for the half of the compounds with a filed dose
SARS PLP yeast – SARS-CoV PLP inhibition in yeast. S. cerevisiae expressing SARS-CoV PLpro, growth rescue. Potency, µM (highest dose often 32.9 µM), most hits filed as activators. 0.19% of 330,000 active. AID 485353; further: nearly all actives have a fitted effect of over 55% in size
NS1 function inh – influenza NS1 inhibition; AID 2326; 0.4% of 270,000 active; Potency, µM (series often up to 46.1 µM); further: actives are rising curves; nearly all actives have a fitted effect of over 50% in size
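In this qHTS, NS1 from influenza A is expressed in budding yeast, where it slows growth. Cells are switched from glucose to 2% galactose medium (pH 6.0, -URA), treated with compound, and growth recovery is read at OD600.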
Shiga toxin inh – inhibitors of Shiga toxin in Vero cells | Vero cells, Shiga toxin protein synthesis inhibition reporter | inhibition, % at 38.7 µM | 9.2% of 290,000 active | AID 2315; in the data active means inhibition mostly above about 28%, no sharp cut-off; inactive means mostly below about 43%
Of the large screens only hits and unclear results are named; the others gave an inactive call. Unless noted, the call rests on the fitted dose curve.

CCOC(=O)C1Oc2ccccc2C(c2cccc3ccccc23)=C1C(=O)OC (centres undefined)	none (no result: Pf growth 48h, Pf growth 96h, NS1 function inh)
COc1ccc(CCN2CC(C(=O)NCCc3cn[nH]c3)CCC2=O)cc1 (centres undefined)	none
O=C(Nc1ccc(Cl)cc1)C1CCC(=O)N1Cc1ccccc1Cl (centres undefined)	Pf growth 48h 9.3µM, Pf growth 96h 4.7µM
COc1ccc(O)cc1	Pf growth 96h inconclusive (no result: CHX counter, NS1 function inh, Shiga toxin inh)
COc1ccc(/C=C/C(=O)NCCN2CCOCC2)cc1OC	none (no result: NS1 function inh)
CCOc1cc(/C=C/c2cc(C(F)(F)F)[nH]c(=O)n2)ccc1O	Pf growth 48h inconclusive
Cc1ccc(C(C)(C)NC(=O)C2CCC(=O)N(Cc3ccccc3F)C2)cc1 (centres undefined)	CHX counter 16
Oc1ccc(/C=N/Nc2ncnc3nc[nH]c23)cc1	CHX counter 35
NC(=O)CSc1nc2scc(-c3ccc(Cl)cc3)c2c(=O)n1Cc1ccccc1	Pf growth 48h 12µM, Pf growth 96h 8.3µM
O=C(NC1(C(F)(F)F)Oc2ccc(Cl)cc2O1)N1CCC2(CC1)OCCO2 (centres undefined)	Pf growth 96h 1.9µM (no result: Pf growth 48h)
COC(=O)[C@@]12CCCN1[C@H](c1ccc(-c3ccc(OC)cc3)c(OC)c1)[C@H]1C(=O)N(C)C(=O)[C@H]12	Pf growth 48h 8.28µM, Pf growth 96h inconclusive (no result: CHX counter, NS1 function inh, Shiga toxin inh)
CCOc1ccccc1N(CC(=O)NC1CCCCC1)S(=O)(=O)c1ccccc1	Pf growth 48h inconclusive, Pf growth 96h inconclusive
CCN(C[C@H]1N[C@@](C)(C(=O)OC)[C@H]2C(=O)N(Cc3ccccc3)C(=O)[C@@H]12)S(=O)(=O)c1ccc(OC)cc1	none (no result: Pf growth 48h, Pf growth 96h, CHX counter, NS1 function inh, Shiga toxin inh)
Cc1ccc(CNC(=O)Nc2ccc(F)cc2F)n1C	none
Cc1ccc[n+](CC(=O)Nc2c(Cl)cc(Cl)cc2Cl)c1	CHX counter 25.3, Shiga toxin inh 75.9
O=c1ccc(-c2ccc(S(=O)(=O)Nc3cccc(Br)c3)o2)n[nH]1	none
CCCC1CC(C(=O)NC(C(C)Cl)C2OC(SC)C(O)C(O)C2O)N(C)C1 (centres undefined)	Pf growth 48h 0.0828µM, Pf growth 96h 0.0029µM
O=C(COC(=O)c1ccc([N+](=O)[O-])s1)Nc1ncc(C(F)(F)F)cc1Cl	none
Cn1cccc1C(=O)C(=O)Nc1ccc(Cl)cc1	CHX counter 52, Shiga toxin inh 81
Nc1nc(CN2CCN(c3ccccc3F)CC2)nc(Nc2ccc3c(c2)OCCO3)n1	Pf growth 48h inconclusive, Pf growth 96h inconclusive
Cc1ccc(NC(=O)c2cccc(Cl)c2)nc1	CHX counter 29.4
CC(=O)c1cccc(NC(=O)C2CCN(C(=O)c3cccs3)CC2)c1	Pf growth 96h inconclusive
CCOC(=O)/C(C#N)=C/c1cc(C)n(-c2ccccc2)c1C	CHX counter 49.9, Shiga toxin inh 110.7 (no result: Pf growth 48h)
COc1ccc2cc(S(=O)(=O)N3CCN(C)CC3)ccc2c1	Pf growth 48h inconclusive, Pf growth 96h inconclusive
COc1cccc(C2CC(c3cccc(Br)c3)n3ncnc3N2)c1 (centres undefined)	Pf growth 96h 12µM
O=C(COc1ccccc1Cl)Nc1cccnc1	CHX counter 39.6, Shiga toxin inh 72.8
CC(C)(C)C(=O)NC(=S)Nc1cc(C(F)(F)F)ccc1N1CCOCC1	Pf growth 96h inconclusive (no result: Pf growth 48h)
CCc1cccc(C)c1NC(=O)CCCSc1nc2ccccc2s1	Pf growth 48h inconclusive, Pf growth 96h inconclusive
O=C(CN(C(=O)c1csnn1)c1cccc(Cl)c1)NCCc1ccccc1	none
COC(=O)[C@H](CC(C)C)NC(=O)Nc1ccc2c(c1)OCCO2	Pf growth 96h inconclusive, CHX counter 33, Shiga toxin inh 93
O=S(=O)(/N=C(/Nc1ccccn1)c1ccccc1)c1ccc(F)cc1	Shiga toxin inh 22
COc1ccccc1NC(=O)C(C)NS(=O)(=O)c1ccc(F)cc1 (centres undefined)	none (no result: Pf growth 96h)
N#Cc1ccc(/C=C/C(=O)O)cc1	none
COc1ccc(CNC(=O)CN(CC2CCCO2)C(=O)CNS(=O)(=O)c2ccc(F)cc2)cc1 (centres undefined)	Pf growth 96h 10µM
O=C(Cc1ccc(Cl)c(Cl)c1)OCC(=O)c1ccc[nH]1	none
CN1CCC(N(C)c2nc(-c3ccc([N+](=O)[O-])cc3)nc3ccccc23)CC1	Pf growth 48h inconclusive, Pf growth 96h 1.47µM
Cc1ccc(C(=O)Nc2ccc(F)cc2F)o1	CHX counter 44 (no result: Pf growth 48h)
COc1cccc(CNC(=O)CCC2CCCN(C(=O)c3csc(C(C)C)n3)C2)c1 (centres undefined)	Pf growth 96h 13µM
CCOc1ccccc1NC(=O)C(CC(C)C)NC(=O)C1CCC(C)CC1 (centres undefined)	none (no result: Pf growth 48h)
CNc1nc(C)c(C(=O)OCC(=O)OC)s1	none
NC(=O)C1CCN(c2nc(-c3ccc(Br)cc3)cs2)CC1	Pf growth 48h inconclusive, Pf growth 96h inconclusive, CHX counter 20
Cc1ccc(C(=O)N/N=C/c2ccc(-c3cccc(Cl)c3)o2)cn1	none
CC(=O)Nc1ccc(C(=O)CSc2nc3ccccc3n2CC(=O)N2CCCC2)cc1	Pf growth 96h 3.7µM (no result: Pf growth 48h)
Cc1ccccc1OCCC(=O)Nc1ccc(Cl)cc1F	none
Cc1cccc(CN2C(=O)N/C(=C/c3ccc(C)s3)C2=O)c1	Pf growth 96h 3.29µM, CHX counter 23.2 (no result: Pf growth 48h)
C#CCOCCOCCOCCNc1nc(N2CCOCC2)nc(N2CCN(C(=O)[C@H]([C@@H](C)CC)n3cc([C@@H](N)CC(C)C)nn3)CC2)n1	Pf growth 48h inconclusive, Pf growth 96h 6.57µM
CCOC(=O)c1cnc2ccc(OCC)cc2c1NCCCN1CCOCC1	Pf growth 48h inconclusive, CHX counter 18
COc1ccccc1NC(=O)N1CCN(c2ncccn2)CC1	none (no result: Pf growth 96h)
CSc1ccc(-c2nnn(Cc3ccc(Br)cc3)n2)cc1	CHX counter 36 (no result: Pf growth 48h)
COc1cc(C=O)ccc1OCc1ccccc1Br	CHX counter 61, Shiga toxin inh 74
CC1CC(C)CN(C(=O)c2cc(-c3ccncc3)nc3ccccc23)C1 (centres undefined)	Pf growth 48h 9.28µM, Pf growth 96h inconclusive (no result: CHX counter, NS1 function inh, Shiga toxin inh)
COC(=O)c1ccccc1OCCCOc1ccc(C=O)cc1OC	CHX counter 37, Shiga toxin inh 86
CC1Sc2ccc(S(=O)(=O)N3CCC(C(=O)Nc4ccc(Cl)cc4)CC3)cc2NC1=O (centres undefined)	Pf growth 48h inconclusive, Pf growth 96h 13µM
CN1CCN(NC(=S)Nc2ccc(OC(F)F)cc2)CC1	none (no result: NS1 function inh)
CCOc1ccccc1NC(=O)COn1nnc2ccc(Cl)cc21	none
O=C(Nc1cccc(-c2nc3cccnc3s2)c1)c1ccco1	Pf growth 96h inconclusive, CHX counter 20, Shiga toxin inh 57
CCn1c(SCC(=O)NCC2CCCO2)nnc1-c1ccc(S(=O)(=O)N2CCN(C)CC2)cc1 (centres undefined)	none
Cc1ccc(CCN2CC(C(=O)NCCN(C)C)CC2=O)cc1 (centres undefined)	none
O=C(O)c1cc(NC(=O)c2cccc(C(=O)Nc3cc(C(=O)O)cc(C(=O)O)c3)c2)cc(C(=O)O)c1	Pf growth 96h inconclusive
COC(=O)C1=C(N)Oc2cc(C)n(CCCn3ccnc3)c(=O)c2C1c1ccc(Cl)cc1 (centres undefined)	Pf growth 48h 3.3µM, Pf growth 96h 4.7µM
